Inconclusive results are not listed. Calls of active or inactive are those of the source. Unless noted, calls follow the shape of the dose curve; as a rule, active = well fitted curve in the direction sought with a large enough effect in the repeat runs; inconclusive = weak or mixed curves; inactive = no such curve, though single readings can be large; an effect the other way counts as inactive or inconclusive.
Columns and labels:
[1] = qHTS assay to identify small molecule antagonists of the estrogen related receptor (ERR) signaling pathway from Tox21 library - cell viability counter screen (AID 1224834); also: nearly all actives have a fitted effect of over 30% in size; also: potency is read from the fitted curve at half-maximal effect
Summary of the method: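 ERR reporter cells were plated 6 h before compound addition, then exposed to test compounds in DMSO for 17.5 h at 37 C. Viability was read as CellTiter-Fluor fluorescence after a 30-minute incubation at 37 C.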

[2] = qHTS assay to identify small molecule agonists of the constitutive androstane receptor (CAR) signaling pathway - cell viability counter screen (AID 1224836); also: nearly all actives have a fitted effect of over 45% in size
Summary of the method: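 Counter screen multiplexed with the CAR reporter readout: HepG2 cells co-transfected with hCAR and the CYP2B6-2.2kb construct receive a 15-concentration compound series and 0.75 uM PK11195 (final), then CellTiter-Fluor fluorescence is read after 23 h.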

[3] = qHTS assay to identify small molecule antagonists of the constitutive androstane receptor (CAR) signaling pathway - cell viability counter screen (AID 1224837); also: nearly all actives have a fitted effect of over 45% in size; also: potency is read from the fitted curve at half-maximal effect
Summary of the method: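 HepG2 cells stably expressing hCAR and a CYP2B6-2.2kb reporter were plated and pre-incubated 4 hr at 37 C/5% CO2, then given compounds at 15 concentrations plus 50 nM CITCO (final). After 23 hr, viability was read by CellTiter-Fluor fluorescence.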

[4] = target: Nuclear receptor subfamily 1 group I member 3 (Homo sapiens) (UniProt Q14994); assay: qHTS assay to identify small molecule antagonists of the constitutive androstane receptor (CAR) signaling pathway (AID 1224838); also: nearly all actives have a fitted effect of over 40% in size
Nuclear receptor subfamily 1 group I member 3 (Homo sapiens), sequence (Q14994 whole entry, looked up): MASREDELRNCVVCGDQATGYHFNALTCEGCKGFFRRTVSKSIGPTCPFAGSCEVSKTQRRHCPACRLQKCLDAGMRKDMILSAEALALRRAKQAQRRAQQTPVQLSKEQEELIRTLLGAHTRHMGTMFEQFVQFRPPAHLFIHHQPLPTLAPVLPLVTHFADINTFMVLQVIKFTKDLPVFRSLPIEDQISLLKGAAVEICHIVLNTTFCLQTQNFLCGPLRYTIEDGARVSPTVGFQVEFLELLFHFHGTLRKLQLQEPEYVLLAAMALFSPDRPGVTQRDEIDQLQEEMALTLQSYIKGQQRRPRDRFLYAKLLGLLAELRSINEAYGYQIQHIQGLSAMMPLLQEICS
Summary of the method: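 HepG2 cells stably co-transfected with hCAR and a CYP2B6-2.2kb luciferase reporter were seeded 4 h before compound addition at 15 concentrations. Cells were stimulated with 50 nM CITCO (final) for 24 h at 37 C; luciferase luminescence was then read.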

[5] = target: Nuclear receptor subfamily 1 group I member 3 (Homo sapiens) (UniProt Q14994); assay: qHTS assay to identify small molecule agonists of the constitutive androstane receptor (CAR) signaling pathway (AID 1224839); also: nearly all actives have a fitted effect of over 15% in size
Summary of the method: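 A 15-concentration quantitative screen uses HepG2 cells co-transfected stably with human CAR and CYP2B6-2.2kb reporter. Treatment lasts 24 h with 0.75 uM PK11195 final present; ONE-Glo luminescence is the signal.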

[6] = qHTS assay to identify small molecule antagonists of the estrogen related receptor signaling pathway with the pleiotropic PPARgamma coactivator (PGC) from Tox21 10K library (AID 1224841; call rule not given here; also: actives are mostly falling curves and most rising ones were filed inactive; nearly all actives have a fitted effect of over 50% in size)
Summary of the method: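 PGC/ERR reporter cells were seeded at 2,000 cells/well and held 6 hours at 37 C/5% CO2 before pin-tool addition of compounds in DMSO. After 18 hours at 37 C, One-Glo was added and luminescence read after 30 minutes at room temperature.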

[7] = target: Thyrotropin receptor (Homo sapiens) (UniProt P16473); assay: qHTS assay to identify small molecule agonists of the thyroid stimulating hormone receptor (TSHR) signaling pathway (AID 1224843; calls by dose curve; also: nearly all actives have a fitted effect of over 45% in size)
Thyrotropin receptor (Homo sapiens), sequence (P16473 whole entry, looked up): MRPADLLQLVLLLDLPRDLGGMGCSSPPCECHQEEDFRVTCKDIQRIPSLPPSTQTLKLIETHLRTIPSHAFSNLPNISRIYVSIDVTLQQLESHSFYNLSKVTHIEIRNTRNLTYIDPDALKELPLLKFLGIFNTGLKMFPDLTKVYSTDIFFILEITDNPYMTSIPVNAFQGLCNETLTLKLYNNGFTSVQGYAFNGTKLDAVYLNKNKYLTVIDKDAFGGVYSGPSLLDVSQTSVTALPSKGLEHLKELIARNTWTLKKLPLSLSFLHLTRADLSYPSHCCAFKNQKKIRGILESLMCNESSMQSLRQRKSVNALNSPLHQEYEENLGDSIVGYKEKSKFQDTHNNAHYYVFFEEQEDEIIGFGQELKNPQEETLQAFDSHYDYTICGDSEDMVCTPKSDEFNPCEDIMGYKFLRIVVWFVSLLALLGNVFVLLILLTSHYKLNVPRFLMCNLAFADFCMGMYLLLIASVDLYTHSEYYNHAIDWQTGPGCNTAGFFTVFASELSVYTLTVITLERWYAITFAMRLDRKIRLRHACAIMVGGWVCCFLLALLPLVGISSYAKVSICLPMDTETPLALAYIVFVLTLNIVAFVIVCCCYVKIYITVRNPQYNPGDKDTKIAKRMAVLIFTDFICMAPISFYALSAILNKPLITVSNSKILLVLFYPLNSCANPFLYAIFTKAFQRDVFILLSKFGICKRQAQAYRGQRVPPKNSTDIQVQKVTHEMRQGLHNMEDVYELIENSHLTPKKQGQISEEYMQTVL
Summary of the method: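 HEK293 cells stably bearing the thyrotropin receptor were plated at 800 cells/well and challenged with compound (30 min, RT). Accumulated cAMP was quantified via cAMP-d2 competing for cryptate-tagged antibody.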

[8] = qHTS assay to identify small molecule agonists of the hypoxia (HIF-1) signaling pathway - cell viability counter screen (AID 1224844; calls by dose curve; also: nearly all actives have a fitted effect of over 50% in size; also: potency is read from the fitted curve at half-maximal effect)
Summary of the method: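 HRE-bla ME-180 cells in medium with 0.5% dialyzed FBS were preincubated 5 hrs at 37C, exposed to compounds for 17 hrs, then viability was read as CellTiter-Glo luminescence after 30 min at room temperature, in the reporter wells.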

[9] = qHTS assay to identify small molecule agonists of H2AX (AID 1224845; active = well fitted activation curve with a large enough effect in the signal ratio in the repeat runs, not every such curve was filed as active; the % refers to the signal ratio; also: potency is read from the fitted curve at half-maximal effect)
Summary of the method: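 Phospho-H2AX Ser139 measured by HTRF (ex 320 nm; em 665 and 620 nm) after 24 hr antibody incubation. Compounds, 15 concentrations, 0.76% DMSO, were applied to CHO-K1 cells for 3hr at 37C before lysis.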

[10] = qHTS assay to identify small molecule agonists of the hypoxia (HIF-1) signaling pathway (AID 1224846; active = well fitted activation curve with a large enough effect in the signal ratio in the repeat runs, not every such curve was filed as active; the % refers to the signal ratio)
Summary of the method: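 HRE-bla ME-180 cells (beta-lactamase reporter under hypoxia response element) were plated at 2,000 cells/well in medium with 0.5% dialyzed FBS, rested 5 hrs, then given compounds in DMSO for 17 hrs at 37C, 5% CO2. Reporter induction was read with CCF4-AM FRET substrate.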

[11] = qHTS assay to identify small molecule agonists of H2AX - cell viability counter screen (AID 1224847; calls by dose curve; also: top concentration of the series differs between compounds; nearly all actives have a fitted effect of over 30% in size)
Summary of the method: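 We seed wild-type CHO-K1 cells overnight, treat them for 3 hr at 37C with compounds in 15-concentration series, and quantify remaining viability by CellTiter-Glo luminescence.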

[12] = qHTS assay to identify small molecule antagonists of the estrogen related receptor (ERR) signaling pathway from Tox21 library (AID 1224848); also: nearly all actives have a fitted effect of over 50% in size; also: potency is read from the fitted curve at half-maximal effect
Summary of the method: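 Reading was by luminescence 30 min after ONE-Glo addition. Before that, ERR cells at 2,000 per well had rested 6 h at 37 C/5% CO2 and then received pin-tooled compounds in DMSO for 18 h at 37 C.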

[13] = qHTS assay to identify small molecule agonists of the estrogen related receptor (ERR) signaling pathway from Tox21 library (AID 1224849; calls by dose curve; also: nearly all actives have a fitted effect of over 15% in size); conditions: ERR reporter cell line, ONE-Glo luciferase, 18 h; at 92.4 µM (top of the series) unless noted
Summary of the method: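 ERR reporter cell line (NTP) seeded, rested 6 h at 37 C/5% CO2, then pinned with Tox21 compounds in DMSO. After 18 h at 37 C, ONE-Glo luciferase luminescence was read following 30 min at room temperature.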

[14] = qHTS RealTime-Glo MT Cell Viability Assay in HepG2 cells - 24 hour (AID 1224867); also: nearly all actives have a fitted effect of over 50% in size
Summary of the method: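 Tox21 10K library screened in qHTS format on HepG2 cells carrying RealTime-Glo reagents. Compounds were added after a 5 h preincubation, and the luminescent signal from continuous culture was measured repeatedly during 40 h treatment.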

[15] = qHTS RealTime-Glo MT Cell Viability Assay in HEK293 cells - 32 hour (AID 1224868); also: nearly all actives have a fitted effect of over 50% in size; also: potency is read from the fitted curve at half-maximal effect; as to activity change, negative = cytotoxic: top concentration of the series differs between compounds
Summary of the method: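 Luminescence generated by NanoLuc from substrate produced by living HEK293 cells served as the viability signal. Each value reflects the reading at its stated time point during continuous 40 h compound exposure at 37 C.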

[16] = A CellTox Green Cytotoxicity Assay to monitor cytotoxicity in HEK293 cells - 0 hour (AID 1224869); also: nearly all actives have a fitted effect of over 50% in size
Summary of the method: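 HEK293 cells premixed with CellTox Green dye were seeded at 600 cells/well and left 5 h at 37 C/5% CO2 before pin transfer of 23 nL compound in DMSO. Fluorescence from dye bound to dead-cell DNA was read during 40 h treatment.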

[17] = qHTS RealTime-Glo MT Cell Viability Assay in HepG2 cells - 40 hour (AID 1224870); also: nearly all actives have a fitted effect of over 50% in size
Summary of the method: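 Real-time viability: cells seeded at 600 per well together with NanoLuc and cell-permeant prosubstrate, compounds added after 5 h incubation. Luminescence tracked at 0, 8, 16, 24, 32 and 40 h of exposure.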

[18] = target: Luciferin 4-monooxygenase (Photinus pyralis) (UniProt P08659); assay: qHTS assay to identify small molecule inhibitors of firefly luciferase (AID 1224835); also: nearly all actives have a fitted effect of over 25% in size; also: potency is read from the fitted curve at half-maximal effect
Luciferin 4-monooxygenase (Photinus pyralis), sequence (P08659 whole entry, looked up): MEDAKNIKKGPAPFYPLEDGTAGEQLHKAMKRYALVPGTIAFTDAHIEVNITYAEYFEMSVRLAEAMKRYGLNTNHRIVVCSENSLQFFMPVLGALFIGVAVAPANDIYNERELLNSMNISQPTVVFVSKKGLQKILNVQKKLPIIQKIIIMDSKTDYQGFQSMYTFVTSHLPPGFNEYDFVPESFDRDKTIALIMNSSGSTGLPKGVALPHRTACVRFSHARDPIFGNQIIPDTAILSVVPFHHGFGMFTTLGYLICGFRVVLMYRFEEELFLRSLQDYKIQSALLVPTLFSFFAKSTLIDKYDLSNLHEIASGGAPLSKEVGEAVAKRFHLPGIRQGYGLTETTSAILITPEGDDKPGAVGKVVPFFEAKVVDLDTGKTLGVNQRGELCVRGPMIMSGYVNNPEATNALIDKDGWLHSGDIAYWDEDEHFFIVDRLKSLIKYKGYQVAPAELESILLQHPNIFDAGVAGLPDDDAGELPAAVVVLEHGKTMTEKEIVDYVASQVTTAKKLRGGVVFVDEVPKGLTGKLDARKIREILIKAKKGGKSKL
Summary of the method: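 Inhibition of purified Photinus luciferase is measured by luminescence. Substrate levels (D-luciferin, ATP) sit at their KM values. Each compound is tested in a concentration series.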

[19] = qHTS assay to identify small molecule antagonists of the estrogen related receptor signaling pathway with the pleiotropic PPARgamma coactivator (PGC) from Tox21 10K library - cell viability counter screen (AID 1224840; active = well fitted cell-killing curve with a large enough effect in the repeat runs, not every such curve was filed as active; also: nearly all actives have a fitted effect of over 40% in size; also: potency is read from the fitted curve at half-maximal effect)
Summary of the method: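 PGC/ERR cells were seeded at 2,000 cells/well and left 6 hours at 37 C/5% CO2 before pin-tool addition of compounds in DMSO. After 17.5 hours at 37 C, CellTiter-Fluor was added and fluorescence read 30 minutes later.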

[20] = qHTS assay to identify small molecule agonists of the estrogen related receptor signaling pathway with the pleiotropic PPARgamma coactivator (PGC) from Tox21 10K library (AID 1224842); also: nearly all actives have a fitted effect of over 15% in size
Summary of the method: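 Luminescence from One-Glo (30 min, room temperature) measured after PGC/ERR cells had 18 h at 37 C with pinned compound (23 nL in DMSO). Cells had been seeded at 2,000 per well and pre-incubated 6 h.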
% is scaled to controls: 0 for no effect and ±100 for the full control effect.

CN1CCN(C2=Nc3ccccc3Sc3ccc(Cl)cc32)CC1
inactive: Potency [1] | Potency [2] | Potency [3] | Potency [4] | Potency [5] | Potency [6] | Potency [7] | Potency [8] | Potency [9] | outcome [10] | Potency [11] | Potency [12] | activity change, positive = activation [13] 1.89% [at 42.5 µM] | Potency [14] | Potency [15] | Potency [16] | Potency [17]

O=C(CCN1CCN2CCCC2C1)N1c2ccccc2Sc2ccc(Cl)cc21 (centres undefined)
inactive: viability change, negative = cytotoxic [1] -8.93% [at 19 µM] | activity change, negative = inhibition [18] -1.42% [at 23.6 µM] | activity change, negative = cytotoxicity [3] -18.2% [at 19 µM] | activity, negative = inhibition [6] -25.1% [at 19 µM] | activation [7] -2.43% [at 19 µM] | activation (H2AX phosphorylation) [9] -2.77% [at 31.6 µM] | activity change, negative = cytotoxicity [11] -4.72% [at 31.6 µM] | activity, negative = inhibition [12] -23.7% [at 19 µM] | activity change, positive = activation [13] -13.2% [at 19 µM] | activity change, negative = cytotoxicity [14] -4.92% [at 15.8 µM] | activity change, negative = cytotoxic [15] -23% [at 15.8 µM] | cytotoxicity [16] -5.19% [at 15.8 µM] | activity change, negative = cytotoxic [17] -2.23% [at 15.8 µM]

C=CC(=O)OCC(C)OCC(C)OCC(C)OC(=O)C=C (centres undefined)
active: Potency [1] 61.1 µM | Potency [19] 54.5 µM | Potency [9] 101 µM | Potency [15] 43.6 µM
inactive: Potency [18] | Potency [4] | Potency [5] | Potency [8] | Potency [16]

C=Cc1c(C)c2cc3[nH]c(cc4nc(cc5nc(cc1[nH]2)C(C)=C5CCC(=O)O)C(CCC(=O)O)=C4C)c(C)c3C=C
inactive: Potency [18] | Potency [4] | Potency [5] | Potency [19] | Potency [6] | Potency [11] | activity change, positive = activation [13] -18% [at 42.5 µM] | Potency [14] | Potency [15] | Potency [16] | Potency [17]
active: Potency [1] 23.7 µM | Potency [8] 19 µM

CC(C)(C)c1cc(O)c(C(C)(C)C)cc1O
inactive: Potency [18] | Potency [20] | Potency [7] | Potency [8] | Potency [9] | outcome [10] | Potency [11] | activity change, positive = activation [13] -60.5% | Potency [14] | Potency [16] | Potency [17]
active: Potency [1] 48.6 µM | Potency [12] 24.3 µM

Cc1cc(C)c(S(=O)(=O)O)cc1N=Nc1cc(S(=O)(=O)O)c2ccccc2c1O
active: Potency [1] 54.5 µM | Potency [18] 1.42 µM | Potency [3] 61.1 µM | Potency [19] 34.4 µM
inactive: Potency [5] | Potency [7] | Potency [14] | Potency [16] | Potency [17]

CCCCCCCCN(C)C
inactive: Potency [1] | Potency [18] | Potency [3] | Potency [19] | Potency [6] | Potency [7] | Potency [8] | Potency [9] | outcome [10] | Potency [11] | Potency [12] | activity change, positive = activation [13] 2.41% | Potency [14] | Potency [15] | Potency [16] | Potency [17]

COc1cc(C(C)(C)C)c(O)c(C(C)(C)C)c1
inactive: Potency [1] | Potency [18] | Potency [3] | Potency [19] | Potency [6] | Potency [12] | activity change, positive = activation [13] -4.21% | Potency [14] | Potency [16] | Potency [17]

CCCCOc1cc(C(=O)OCCN(CC)CC)ccc1N
inactive: Potency [1] | Potency [18] | Potency [3] | Potency [4] | Potency [19] | Potency [8] | Potency [9] | outcome [10] | Potency [11] | Potency [14] | Potency [16] | Potency [17]

CN1CCN(C2=Nc3cc(Cl)ccc3Nc3ccccc32)CC1
active: Potency [1] 26.6 µM
inactive: Potency [18] | Potency [4] | Potency [7] | Potency [8] | Potency [11] | Potency [16]
